# Rows were chosen to be rich in hits. Some 1.8% of all compounds tested hit in one or more screens of this group.
# PriA SSB inh: inhibitors of Klebsiella pneumoniae PriA binding to SSB C-terminal tail, primary screen, biochemical, AlphaScreen; PriA–SSB C-terminal tail interaction (Klebsiella pneumoniae); AlphaScreen SSBct-PriA binding, biotinylated peptide; inhibition, % at 33 µM; 430,000 tested, 0.6% active; AID 1272365, 2023; in the data active means inhibition mostly above about 37%, no sharp cut-off; inactive means mostly below about 20%
# PrP 5UTR inh: inhibition of PrP 5' UTR reporter expression; cell-based PrP 5' UTR mRNA reporter, plate reader; inhibition, % (test concentration not listed); 340,000 tested, 0.35% active; AID 488862, 2010; in the data active means inhibition above about 52%
# PfHsp40 rescue: rescue of yeast from PfHsp40 toxicity, primary screen, S. cerevisiae, ATP luminescence; S. cerevisiae expressing PfHsp40, growth rescue; growth rescue, % at 12.5 µM; 340,000 tested, 0.68% active; in the data active means growth rescue above about 28%, passing the limit was not always enough; inconclusive means no clear call, values can overlap the other calls;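 further: yeast W303a lacking pdr1 and pdr3 grown in galactose medium; growth measured after three days at 30 °C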
# PrPC TRFRET: inhibitors of human cell surface prion protein PrPC, primary screen, cell-based, TR-FRET. TR-FRET read-out. AID 720596, 2013. inhibition, % at 13.8 µM. 370,000 tested, 0.43% active; in the data active means inhibition above about 24%
# MazEF act: activators of E. coli MazEF toxin-antitoxin RNase, primary screen, biochemical, fluorescence, uHTS. Endoribonuclease toxin MazF (Escherichia coli (strain K12)), P0AE70. FAM/BHQ RNA-DNA oligo cleavage fluorescence, 5 h. activation, % at 20 µM. 350,000 tested, 0.32% active. AID 504720, 2011; in the data active means activation above about 50%
# Target sequence (P0AE70 whole entry, looked up): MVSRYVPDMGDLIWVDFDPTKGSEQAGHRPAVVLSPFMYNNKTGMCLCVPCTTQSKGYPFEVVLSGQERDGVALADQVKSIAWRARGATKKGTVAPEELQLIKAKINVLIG
# PrP 5UTR single: prion 5' UTR mRNA inhibition, cherry-pick retest; shares compounds with PrP 5UTR inh; cell-based prion protein 5' UTR reporter, plate reader; inhibition, % at 2.5 µM; 1,100 tested, 48% active; AID 504592, 2011; in the data active means inhibition above about 54%; inconclusive means no clear call, values can overlap the other calls
# Numbers stand for hits; 0 = inactive; ? = inconclusive; - = not tested or not shown.
SMILES,PriA SSB inh,PrP 5UTR inh,PfHsp40 rescue,PrPC TRFRET,MazEF act,PrP 5UTR single
COc1ccc(OC)c2[nH]c(=O)c(CCNC(=O)COc3ccccc3)cc12,0,57,0,0,0,0
CCOC(=O)C1=CN(Cc2cccc(I)c2)S(=O)(=O)N(C)C1C (centres undefined),0,90,0,0,0,0
CC(=O)O[C@H]1C(=O)[C@@]2(C)C([C@H](OC(=O)c3ccccc3)[C@]3(O)C[C@H](OC(=O)[C@H](O)[C@@H](NC(=O)c4ccccc4)c4ccccc4)C(C)=C1C3(C)C)[C@]1(OC(C)=O)CO[C@@H]1C[C@H]2O (some centres undefined),0,56,0,0,0,68
COc1ccccc1CNC(=O)CSc1nnc2c(Cl)cc(C(F)(F)F)cn12,0,0,0,0,0,-
Cc1cc(SC(C)C(=O)NCC(=O)Nc2ccc(F)c(F)c2F)nc2ccccc12 (centres undefined),0,0,0,0,0,-
Cc1ccc(C(=NC(=S)N2CCOCC2)Nc2ccccc2)cc1,0,-,-,-,-,-
COc1ccc2c(C)cc(SC3CCOC3=O)nc2c1 (centres undefined),0,0,0,0,0,-
CCCCCC(=O)N1C[C@H](n2cc(C3CC3)nn2)[C@@H](O)C[C@@H]1c1ccc(OC)cc1,-,-,-,0,0,-
COc1ccc(C2SCC(=O)Nc3c2c(=O)[nH]n3C2CCCCCC2)cc1 (centres undefined),0,0,0,0,0,-
CCOc1ccc(C(=O)c2cc([N+](=O)[O-])ccc2N2CCOCC2)cc1,0,58,0,0,0,72
CCC(C)NC(=O)Nc1ccc(Br)cc1 (centres undefined),0,0,0,0,0,-
CN(C)CCCNc1cc(O)c2ncccc2c1,48,0,0,0,0,-
COc1ccc(C(=O)c2cc([N+](=O)[O-])ccc2N2CCOCC2)cc1,0,83,0,0,0,80
COc1ccc2c(c1)C(C)=CC(C)(C)N2S(=O)(=O)c1ccc(NC(C)=O)cc1,0,73,0,0,0,0
CCC(=O)c1ccc(OCC(=O)OC(C)C(=O)N2CCc3ccccc32)cc1 (centres undefined),0,0,0,0,0,-
O=C(NCCc1ccccc1F)c1ccc2c(c1)OCCO2,0,89,0,0,0,93
O=C(Nc1nc(-c2ccccn2)cs1)c1ccc(Cl)s1,0,0,0,0,0,-
CCOC(=O)C1=CN(Cc2ccco2)S(=O)(=O)N(C)C1c1ccc2ccccc2c1 (centres undefined),0,55,0,0,0,0
CC(=O)c1cccc(S(=O)(=O)N(Cc2cc3cc4c(cc3[nH]c2=O)OCCO4)CC2CCCO2)c1 (centres undefined),0,0,0,0,0,-
O=C(NCCN1CCN(c2ccccc2)CC1)c1ccco1,0,-,-,-,-,-
CCN(CC)CCCNC(=O)CNC(=S)N(CCCN1CCOCC1)Cc1cccs1,0,0,0,0,0,-
CC(=O)O[C@@]12CO[C@@H]1C[C@H](O)[C@@]1(C)C(=O)[C@H](O)C3=C(C)[C@@H](OC(=O)[C@H](O)[C@@H](NC(=O)c4ccccc4)c4ccccc4)C[C@@](O)([C@@H](OC(=O)c4ccccc4)C12)C3(C)C (some centres undefined),0,0,0,0,0,-
CCN=C1NN=C(c2cc(C)n(Cc3ccco3)c2C)CS1,0,83,0,0,0,72
O=C(NCCC(=O)N1CCCCC1)c1ccc(Br)cc1,0,0,0,0,0,-
CCOc1ccc(C(=O)NC(=S)Nc2cccc(S(=O)(=O)NC3=NCCC3)c2)cc1,0,54,0,0,0,?
SMILES,PriA SSB inh,PrP 5UTR inh,PfHsp40 rescue,PrPC TRFRET,MazEF act,PrP 5UTR single
COc1ccc(C2/C(=C(/O)c3ccc(Cl)cc3)C(=O)C(=O)N2CCN2CCOCC2)c(OC)c1 (centres undefined),-,63,0,0,0,0
COc1cc2cccc(OC)c(=O)c2c(OC)c1OC,0,0,0,0,0,-
Nc1nc(-c2cccs2)c(CC(=O)O)s1,0,0,0,0,0,-
O=C(O)CNc1ccccc1C(=O)O,0,0,0,0,0,-
Cn1c(=O)c2c(nc(CN3CCN(c4ccccc4F)CC3)n2CCCc2ccccc2)n(C)c1=O,0,83,0,0,0,0
CC(=O)c1cn(CC(=O)Nc2cccc(C)c2C)c2ccccc12,0,0,0,0,0,-
Cc1cnc(C(=O)OCC(=O)Nc2cc(Cl)cc(Cl)c2)cn1,0,0,0,0,0,-
CCOC(=O)c1cnc2c(-c3ccccc3OC)c(C)nn2c1C,0,76,0,0,0,0

# Screening data (PubChem BioAssay)
